Anthrax LF prot: Bacillus anthracis LF protease inhibitors, primary screen, biochemical, multiplex microsphere, MLPCN library | multiplex microsphere protease cleavage assay | inhibition, % at 10 µM | Lethal factor (Bacillus anthracis), P15917 | 0.12% of 360,000 active; in the data active = inhibition above about 30%; inconclusive = no clear call, values can overlap the other calls
Target sequence (P15917 whole entry, looked up): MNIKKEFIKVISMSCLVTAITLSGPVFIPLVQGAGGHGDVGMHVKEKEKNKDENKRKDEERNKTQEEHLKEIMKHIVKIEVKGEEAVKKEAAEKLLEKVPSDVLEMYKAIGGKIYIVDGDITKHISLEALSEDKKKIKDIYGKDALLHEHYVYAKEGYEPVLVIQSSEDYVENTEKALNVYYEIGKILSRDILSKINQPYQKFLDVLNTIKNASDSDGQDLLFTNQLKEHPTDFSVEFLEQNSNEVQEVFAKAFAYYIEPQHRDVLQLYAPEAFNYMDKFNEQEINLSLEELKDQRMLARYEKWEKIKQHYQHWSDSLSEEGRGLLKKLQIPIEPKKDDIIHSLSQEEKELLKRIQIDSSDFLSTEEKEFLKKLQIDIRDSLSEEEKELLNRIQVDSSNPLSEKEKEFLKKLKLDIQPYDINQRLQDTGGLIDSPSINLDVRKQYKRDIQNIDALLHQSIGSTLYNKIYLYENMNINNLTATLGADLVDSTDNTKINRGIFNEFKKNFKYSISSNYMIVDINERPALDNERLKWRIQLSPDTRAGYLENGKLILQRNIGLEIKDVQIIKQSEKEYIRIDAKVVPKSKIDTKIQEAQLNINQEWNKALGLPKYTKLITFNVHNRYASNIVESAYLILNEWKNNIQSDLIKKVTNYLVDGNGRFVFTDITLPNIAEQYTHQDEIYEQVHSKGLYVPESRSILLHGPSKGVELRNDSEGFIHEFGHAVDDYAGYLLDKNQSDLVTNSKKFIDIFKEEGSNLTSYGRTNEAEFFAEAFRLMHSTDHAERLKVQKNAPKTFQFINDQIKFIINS
BoNT A protease: BoNT/A light chain protease inhibitors, primary screen, biochemical, flow cytometry, MLPCN library | Botulinum neurotoxin type A light chain protease (Clostridium botulinum A str. ATCC 3502) | multiplex microsphere protease substrate cleavage | inhibition, % at 10 µM | 0.17% of 360,000 active | AID 588499, 2011; in the data active = inhibition above about 30%; inconclusive = no clear call, values can overlap the other calls
Bead autofluor: flagged as autofluorescent in microsphere protease counterscreen; compound autofluorescence counterscreen, microsphere flow cytometry; stronger effect = higher value; AID 624483; fluorescence intensity (test concentration not listed); 3.1% of 360,000 active; in the data active = fluorescence intensity above about 16000; inconclusive = no clear call, values can overlap the other calls
BoNT F protease: BoNT/F light chain protease inhibitors, primary screen, biochemical, flow cytometry, MLPCN library; Botulinum neurotoxin type F light chain protease (Clostridium botulinum); inhibition, % at 10 µM; Multiplex microsphere protease cleavage assay; 0.22% of 360,000 active; in the data active = inhibition above about 35%, passing the limit was not always enough; inconclusive = no clear call, values can overlap the other calls
BoNTA LC inh 1: BoNT/A light chain protease inhibitors, confirmation, biochemical, flow cytometry, cherry pick 1; shares compounds with BoNT F protease; multiplex microsphere protease assay; inhibition, % at 10 µM; 3% of 720 active; AID 602139, 2011; in the data active = inhibition above about 32%
BoNT-F LC CP1: BoNT/F light chain protease inhibitors, confirmation, biochemical, flow cytometry, cherry pick 1. shares compounds with BoNT F protease. multiplex microsphere protease cleavage assay. inhibition, % at 10 µM. 720 tested, under 10 active. AID 602140, 2011
Anthrax LF CP1: Bacillus anthracis LF protease inhibitors, confirmation, biochemical, multiplex microsphere, cherry pick 1 | shares compounds with BoNT F protease | multiplex microsphere protease cleavage assay | inhibition, % at 10 µM | 720 tested, under 10 active
Of the large screens only hits and unclear results are named; the others gave an inactive call (follow-up assays come after a bar, where shown). Sampled rows, rich in hits. Any-hit rate of the full collection: about 3.5%. Unless noted, no rule for the calls is given here.

Cc1ccc(S(=O)(=O)CCc2nc3ccccc3[nH]2)cc1C	none
COc1ccc(C(=O)COC(=O)CCNS(=O)(=O)c2ccccc2)c(OC)c1	Bead autofluor inconclusive
COCCn1nnnc1C(C(C)C)N(Cc1ccccc1)Cc1cc2cc(OC)ccc2[nH]c1=O (stereo not drawn)	none
CC(=O)NCC1CCCN(C(=O)c2ccc(OC3CCN(Cc4ccccn4)CC3)cc2)C1 (stereo not drawn)	none
CCOC(=O)CCCCC(=O)c1[nH]c(=O)[nH]c1CSc1nc(C)cc(=O)[nH]1	BoNT F protease 47.3 | BoNTA LC inh 1 inactive | BoNT-F LC CP1 inactive | Anthrax LF CP1 inactive
CCCCC(=O)NC(=S)Nc1ccc(NC(=O)C(C)C)c(OC)c1	none
Cc1c(C(=O)NC2CC2)oc2ccc(S(=O)(=O)N3CCCCCC3)cc12	none
C=CCn1c(N2CCCC2)nc2c1c(=O)n(C)c(=O)n2C	Anthrax LF prot 44.2 | BoNTA LC inh 1 inactive | BoNT-F LC CP1 inactive | Anthrax LF CP1 inactive
Cc1nc(NS(=O)(=O)c2ccccc2)sc1NC(=O)OC(C)C	none
Cc1cc(C)cc(N2C(=O)NC(=O)/C(=C\c3cccn3-c3ccccc3)C2=O)c1	Anthrax LF prot 31.0, BoNT F protease 67.5 | BoNTA LC inh 1 inactive | BoNT-F LC CP1 inactive | Anthrax LF CP1 inactive
COc1cc(C=C2C(=O)C=CC2=O)ccc1O	none
CCOc1ccc(OCCOCCNCCOC)cc1	BoNT F protease 41.3 | BoNTA LC inh 1 inactive | BoNT-F LC CP1 inactive | Anthrax LF CP1 inactive
O=S(=O)(Nc1ccc(Cl)nn1)c1ccccc1	BoNT F protease 38.3 | BoNTA LC inh 1 inactive | BoNT-F LC CP1 inactive | Anthrax LF CP1 inactive
O=C(NC1CCCC1)C1c2ccccc2OCC(=O)N1Cc1ccc2c(c1)OCO2 (stereo not drawn)	none
c1ccc2c(C3=NNC(=NC4CC4)SC3)c[nH]c2c1	BoNT A protease 40.6 | BoNTA LC inh 1 inactive | BoNT-F LC CP1 inactive | Anthrax LF CP1 inactive
CC(=O)c1ccc(-c2ccc(C(=O)NC3CC(C)(C)NC(C)(C)C3)o2)cc1	Bead autofluor inconclusive, BoNT F protease 35.5 | BoNTA LC inh 1 inactive | BoNT-F LC CP1 inactive | Anthrax LF CP1 inactive
O=C1CCCCN1CCCC(=O)N1CCCC(Nc2ccccc2)C1 (stereo not drawn)	none
CCc1ccc(OCC(=O)Nc2ncn[nH]2)cc1	none
O=C(Nc1cccc(O)c1)c1c(O)c2ccccc2[nH]c1=O	BoNT F protease 35.6 | BoNTA LC inh 1 inactive | BoNT-F LC CP1 inactive | Anthrax LF CP1 inactive
OC(CN1CCOCC1)(c1ccccc1)c1ccccn1 (stereo not drawn)	none
COc1ccc(Cn2nnnc2C(c2cc3cc(C)ccc3[nH]c2=O)N2CCOCC2)cc1 (stereo not drawn)	Bead autofluor 22468 | BoNTA LC inh 1 inactive | BoNT-F LC CP1 inactive | Anthrax LF CP1 inactive
COc1cccc(N2CC(O)Cn3c2nc2c3c(=O)[nH]c(=O)n2C)c1 (stereo not drawn)	BoNT F protease 40.8 | BoNTA LC inh 1 inactive | BoNT-F LC CP1 inactive | Anthrax LF CP1 inactive
COc1cccc(C(=O)NCc2ccc3c(c2)cc(C)n3C)c1	BoNT A protease 75.2 | BoNTA LC inh 1 inactive | BoNT-F LC CP1 inactive | Anthrax LF CP1 inactive
CCOCc1c(C(=O)Nc2ccccc2N2CCN(C)CC2)oc2ccccc12	none
Cc1[nH]c(=O)[nH]c(=O)c1S(=O)(=O)Nc1ccc(F)c(Cl)c1	Anthrax LF prot 32.7 | BoNTA LC inh 1 inactive | BoNT-F LC CP1 inactive | Anthrax LF CP1 inactive
CCCS(=O)(=O)NCc1cn2cccc(C)c2n1	none
CCc1cc2cccc(C)c2nc1SCC(=O)NC1CCCC1	BoNT F protease 36.8 | BoNTA LC inh 1 inactive | BoNT-F LC CP1 inactive | Anthrax LF CP1 inactive
Cc1nc(N2CCN(C(c3ccccc3)c3ccccc3)CC2)[nH]c(=O)c1C	BoNT F protease 35.0 | BoNTA LC inh 1 inactive | BoNT-F LC CP1 inactive | Anthrax LF CP1 inactive
CCOC(=O)CCCCC(=O)c1[nH]c(=O)[nH]c1CSc1nc(C)cc(C)n1	none | BoNTA LC inh 1 inactive | BoNT-F LC CP1 inactive | Anthrax LF CP1 inactive
O=C(COc1cc(Cl)ccc1Cl)Nc1ccc2[nH]c(=O)[nH]c2c1	none
Cc1cccc(C(=O)Nc2cccc3cccnc23)c1	none
Cc1cc(C)n2nc(-c3ccco3)nc2n1	none
CCCCc1[nH]c(=O)c(C#N)c2c1CCCC2	none
Cc1ncsc1C(=O)N1N=C2/C(=C/c3ccccc3)CCCC2C1c1ccccc1 (stereo not drawn)	none
CCOc1c(Br)cc(C(N)=O)cc1OCc1ccccc1	BoNT F protease 36.1 | BoNTA LC inh 1 inactive | BoNT-F LC CP1 inactive | Anthrax LF CP1 inactive
O=[N+]([O-])c1ccc(N2N=C(c3ccco3)CC2c2ccccc2)cc1 (stereo not drawn)	BoNT A protease 32.4 | BoNTA LC inh 1 inactive | BoNT-F LC CP1 inactive | Anthrax LF CP1 inactive
COc1ccc(NC(=O)CSc2nc(N)c3cc4c(nc3n2)CC(C)(C)OC4)cc1	BoNT F protease 47.3 | BoNTA LC inh 1 inactive | BoNT-F LC CP1 inactive | Anthrax LF CP1 inactive
CCN(Cc1ccccc1)C(c1cc2ccc(C)cc2[nH]c1=O)c1nnnn1CCOC (stereo not drawn)	Anthrax LF prot inconclusive, BoNT A protease inconclusive, Bead autofluor inconclusive | BoNTA LC inh 1 inactive | BoNT-F LC CP1 inactive | Anthrax LF CP1 inactive
COc1ccc(C(=O)NCc2ccc3c(c2)cc(C)n3C)cc1OC	BoNT A protease 92.3 | BoNTA LC inh 1 inactive | BoNT-F LC CP1 inactive | Anthrax LF CP1 inactive
COCCCNC(=O)c1csc([C@H]2C[C@H](O)[C@@H](CO)O2)n1	none
Cc1cc(C)cc(CC(=O)N2CCC2(C)C(=O)NS(=O)(=O)c2ccccc2Cl)c1 (stereo not drawn)	none
CC1CN(C(=O)c2cc(S(=O)(=O)N(C)c3ccc(F)cc3)ccc2Cl)CC(C)O1 (stereo not drawn)	none
CCc1nnc(NC(=O)COc2ccccc2[N+](=O)[O-])s1	Anthrax LF prot 30.1, BoNT F protease inconclusive | BoNTA LC inh 1 inactive | BoNT-F LC CP1 inactive | Anthrax LF CP1 inactive
CCC(C)(C)n1nnnc1C(c1cc2cc(C)cc(C)c2[nH]c1=O)N1CCN(C(=O)c2ccco2)CC1 (stereo not drawn)	none | BoNTA LC inh 1 inactive | BoNT-F LC CP1 inactive | Anthrax LF CP1 inactive
